Results on 25 sequences are retold here after PMC7862700, “An all-to-all approach to the identification of sequence-specific readers for epigenetic DNA modifications on cytosine”.

Common to all, as to test: DAPPL (digital affinity profiling via proximity ligation, sequencing); 10 mM Tris-HCl pH 7.5, 50 mM NaCl, 1 mM DTT, 4% glycerol, room temperature, 30 min; GST-TFs on glutathione beads, 16-mer random dsDNA library, 0.1% formaldehyde crosslink after washing; high values mean tight binding
For experiment [1], the target named is SPI1 (Homo sapiens, UniProt P17947 1-270). Particulars: protein: recombinant; tags: N-terminal GST; dsDNA, one strand shown. A digest of the protocol:
(§1)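 Beads coated with glutathione captured GST-fused human transcription factors that had been expressed in yeast, and the factors were then given DNA barcodes and pooled with a tag-only sample. The pools were incubated with 200 nmole of a random double-stranded 16-mer DNA library in Tris/NaCl/DTT/glycerol buffer for 30 min at room temperature, washed, crosslinked with 0.1% formaldehyde and proximity-ligated with BsaI/T4 ligase at 37 °C for 1 h. PCR amplification and Illumina NextSeq500 sequencing came last. Binding signal is each hexamer's read frequency for a factor divided by its frequency for the tag-only sample.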

For experiment [2], the target named is HSF1 (Homo sapiens, UniProt Q00613 1-529). Particulars: protein: recombinant; tags: N-terminal GST; chain copies: 3; dsDNA, one strand shown. A digest of the protocol: as §1
The target in experiment [3] is T1, SPIC (Homo sapiens, UniProt Q8N5J4 1-248).
T1 sequence: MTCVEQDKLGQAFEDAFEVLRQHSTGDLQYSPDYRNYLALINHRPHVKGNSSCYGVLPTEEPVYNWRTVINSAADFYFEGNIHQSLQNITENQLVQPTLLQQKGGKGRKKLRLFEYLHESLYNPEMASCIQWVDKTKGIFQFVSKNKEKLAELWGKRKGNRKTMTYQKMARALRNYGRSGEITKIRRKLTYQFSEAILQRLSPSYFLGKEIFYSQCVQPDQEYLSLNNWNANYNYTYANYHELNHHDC
Particulars: protein: recombinant; tags: N-terminal GST; dsDNA, one strand shown. The method in brief:
as §1

Experiment [4] addresses CRX (Homo sapiens, UniProt O43186 1-299). Particulars: protein: recombinant; tags: N-terminal GST; dsDNA, one strand shown. The method in brief: as §1
In experiment [5] the target is T2, ELK3 (Homo sapiens, UniProt P41970 1-407).
T2 sequence: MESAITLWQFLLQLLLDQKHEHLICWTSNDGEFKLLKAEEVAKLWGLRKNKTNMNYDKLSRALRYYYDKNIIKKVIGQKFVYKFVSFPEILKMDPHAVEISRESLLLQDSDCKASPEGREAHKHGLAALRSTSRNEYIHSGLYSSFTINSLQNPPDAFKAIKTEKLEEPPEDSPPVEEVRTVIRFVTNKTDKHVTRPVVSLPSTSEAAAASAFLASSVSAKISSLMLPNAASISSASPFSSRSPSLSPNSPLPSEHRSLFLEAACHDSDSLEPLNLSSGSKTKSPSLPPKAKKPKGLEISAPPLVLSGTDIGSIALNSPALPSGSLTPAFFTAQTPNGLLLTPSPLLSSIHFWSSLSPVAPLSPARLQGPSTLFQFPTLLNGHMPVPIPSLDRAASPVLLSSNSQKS
Particulars: protein: recombinant; tags: N-terminal GST; dsDNA, one strand shown. A digest of the protocol: as §1

Experiment [6] deals with T3, ELF5 (Homo sapiens, UniProt Q9UKW6-2 1-255).
T3 sequence: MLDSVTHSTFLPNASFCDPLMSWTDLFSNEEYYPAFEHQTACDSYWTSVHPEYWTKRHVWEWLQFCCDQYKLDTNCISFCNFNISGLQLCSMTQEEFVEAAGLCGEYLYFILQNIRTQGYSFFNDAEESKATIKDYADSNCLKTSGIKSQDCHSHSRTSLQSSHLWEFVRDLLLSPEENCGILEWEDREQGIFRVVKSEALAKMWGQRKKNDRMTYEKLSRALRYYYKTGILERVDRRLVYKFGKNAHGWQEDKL
Particulars: protein: recombinant; tags: N-terminal GST; dsDNA, one strand shown. A digest of the protocol:
as §1

For experiment [7], the target named is T4, FLI1 (Homo sapiens, UniProt Q01543 1-452).
T4 sequence: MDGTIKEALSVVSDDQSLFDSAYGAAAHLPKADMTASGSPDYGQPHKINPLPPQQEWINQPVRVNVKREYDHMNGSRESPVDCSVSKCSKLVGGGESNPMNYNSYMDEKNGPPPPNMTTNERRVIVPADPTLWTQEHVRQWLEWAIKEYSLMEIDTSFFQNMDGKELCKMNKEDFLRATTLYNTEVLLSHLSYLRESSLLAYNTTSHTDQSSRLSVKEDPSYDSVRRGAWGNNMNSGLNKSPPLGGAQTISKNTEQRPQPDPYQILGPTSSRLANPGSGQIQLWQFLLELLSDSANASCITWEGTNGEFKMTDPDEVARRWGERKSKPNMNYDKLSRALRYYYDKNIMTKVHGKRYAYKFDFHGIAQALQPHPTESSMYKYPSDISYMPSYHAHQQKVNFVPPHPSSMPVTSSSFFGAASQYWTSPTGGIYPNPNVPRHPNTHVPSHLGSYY
Particulars: protein: recombinant; tags: N-terminal GST; dsDNA, one strand shown. The method in brief: as §1

Sequence of HSF1 (Q00613 whole entry): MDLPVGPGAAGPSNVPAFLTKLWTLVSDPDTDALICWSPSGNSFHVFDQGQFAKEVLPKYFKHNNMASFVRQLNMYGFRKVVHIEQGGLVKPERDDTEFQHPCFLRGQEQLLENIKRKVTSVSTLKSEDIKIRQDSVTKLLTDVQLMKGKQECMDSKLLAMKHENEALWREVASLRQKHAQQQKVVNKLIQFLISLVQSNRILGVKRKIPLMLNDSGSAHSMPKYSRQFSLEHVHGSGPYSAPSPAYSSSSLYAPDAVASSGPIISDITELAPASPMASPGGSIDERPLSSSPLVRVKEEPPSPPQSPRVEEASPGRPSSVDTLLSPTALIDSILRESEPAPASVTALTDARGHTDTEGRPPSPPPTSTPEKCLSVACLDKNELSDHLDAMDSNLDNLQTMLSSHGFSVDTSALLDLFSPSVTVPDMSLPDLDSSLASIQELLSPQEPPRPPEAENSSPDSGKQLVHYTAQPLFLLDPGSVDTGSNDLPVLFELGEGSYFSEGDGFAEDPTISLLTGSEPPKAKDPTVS
Sequence of CRX (O43186 whole entry): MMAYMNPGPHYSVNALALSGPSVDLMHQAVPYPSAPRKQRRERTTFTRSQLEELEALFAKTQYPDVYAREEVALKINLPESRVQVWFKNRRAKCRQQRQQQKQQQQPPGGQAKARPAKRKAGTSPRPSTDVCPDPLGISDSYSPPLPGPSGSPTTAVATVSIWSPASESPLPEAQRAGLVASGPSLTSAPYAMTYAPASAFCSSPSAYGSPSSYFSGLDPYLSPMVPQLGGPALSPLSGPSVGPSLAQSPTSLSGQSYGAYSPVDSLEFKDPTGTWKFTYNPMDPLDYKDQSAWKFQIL

With CATAAT, the binding signal is 1 fold enrichment (6-mer frequency, TF over GST control) in experiment [1]; 1.37 fold enrichment (6-mer frequency, TF over GST control) in experiment [2]; 1.24 fold enrichment (6-mer frequency, TF over GST control) in experiment [3]; 1.93 fold enrichment (6-mer frequency, TF over GST control) in experiment [4].

Take TGGCGA: the binding signal is 1.03 fold enrichment (6-mer frequency, TF over GST control) in experiment [1]; 1.03 fold enrichment (6-mer frequency, TF over GST control) in experiment [2]; 1.08 fold enrichment (6-mer frequency, TF over GST control) in experiment [3].

ATCAAA: the binding signal in experiment [1] was 1.06 fold enrichment (6-mer frequency, TF over GST control); in experiment [5], 1.08 fold enrichment (6-mer frequency, TF over GST control); in experiment [2] it was 1.1 fold enrichment (6-mer frequency, TF over GST control); in experiment [4], 1.31 fold enrichment (6-mer frequency, TF over GST control); in experiment [6] it was 1.02 fold enrichment (6-mer frequency, TF over GST control).

With TGTAAG, the binding signal in experiment [1] was 1.12 fold enrichment (6-mer frequency, TF over GST control); in experiment [5], 1.11 fold enrichment (6-mer frequency, TF over GST control); in experiment [2], 1.09 fold enrichment (6-mer frequency, TF over GST control); in experiment [3], 1.22 fold enrichment (6-mer frequency, TF over GST control); in experiment [4] it was 1.32 fold enrichment (6-mer frequency, TF over GST control); in experiment [6], 1.11 fold enrichment (6-mer frequency, TF over GST control).

Turning to TCACGG, the binding signal is 1.06 fold enrichment (6-mer frequency, TF over GST control) in experiment [7]; 1.01 fold enrichment (6-mer frequency, TF over GST control) in experiment [1]; 1 fold enrichment (6-mer frequency, TF over GST control) in experiment [5]; 1.13 fold enrichment (6-mer frequency, TF over GST control) in experiment [6].

For the sequence AGAAAA, the binding signal was 1.11 fold enrichment (6-mer frequency, TF over GST control) in experiment [1]; 1 fold enrichment (6-mer frequency, TF over GST control) in experiment [5]; 2.39 fold enrichment (6-mer frequency, TF over GST control) in experiment [2]; 1.04 fold enrichment (6-mer frequency, TF over GST control) in experiment [3]; 1.27 fold enrichment (6-mer frequency, TF over GST control) in experiment [4]; 1.02 fold enrichment (6-mer frequency, TF over GST control) in experiment [6].

Take AAGATC: the binding signal was 1.04 fold enrichment (6-mer frequency, TF over GST control) in experiment [1]; 1.02 fold enrichment (6-mer frequency, TF over GST control) in experiment [5]; 1.35 fold enrichment (6-mer frequency, TF over GST control) in experiment [2]; 1.19 fold enrichment (6-mer frequency, TF over GST control) in experiment [3]; 1.37 fold enrichment (6-mer frequency, TF over GST control) in experiment [4]; 1 fold enrichment (6-mer frequency, TF over GST control) in experiment [6].

Turning to TCAAGT, the binding signal is 1.06 fold enrichment (6-mer frequency, TF over GST control) in experiment [1]; 1.13 fold enrichment (6-mer frequency, TF over GST control) in experiment [5]; 1.08 fold enrichment (6-mer frequency, TF over GST control) in experiment [2]; 1.12 fold enrichment (6-mer frequency, TF over GST control) in experiment [3]; 1.12 fold enrichment (6-mer frequency, TF over GST control) in experiment [4].

TAGTAG: the binding signal in experiment [2] is 1.2 fold enrichment (6-mer frequency, TF over GST control); in experiment [3], 1.02 fold enrichment (6-mer frequency, TF over GST control); in experiment [4] it was 1.25 fold enrichment (6-mer frequency, TF over GST control).

As for AGGATG, the binding signal in experiment [7] was 1.07 fold enrichment (6-mer frequency, TF over GST control); in experiment [6], 1.23 fold enrichment (6-mer frequency, TF over GST control).

As to TAGGGC, the binding signal in experiment [1] is 1.01 fold enrichment (6-mer frequency, TF over GST control); in experiment [2], 1.05 fold enrichment (6-mer frequency, TF over GST control); in experiment [3], 1.11 fold enrichment (6-mer frequency, TF over GST control); in experiment [4] it was 1.22 fold enrichment (6-mer frequency, TF over GST control); in experiment [6], 1.03 fold enrichment (6-mer frequency, TF over GST control).

As to ACTGGA, the binding signal in experiment [1] was 1.1 fold enrichment (6-mer frequency, TF over GST control); in experiment [5] it was 1.01 fold enrichment (6-mer frequency, TF over GST control); in experiment [2] it was 1.56 fold enrichment (6-mer frequency, TF over GST control); in experiment [3] it was 1.16 fold enrichment (6-mer frequency, TF over GST control); in experiment [4], 1.19 fold enrichment (6-mer frequency, TF over GST control).

As for CTAGCG, the binding signal in experiment [1] was 1.15 fold enrichment (6-mer frequency, TF over GST control); in experiment [2] it was 1.3 fold enrichment (6-mer frequency, TF over GST control); in experiment [3] it was 1.03 fold enrichment (6-mer frequency, TF over GST control); in experiment [4], 1.06 fold enrichment (6-mer frequency, TF over GST control); in experiment [6], 1.07 fold enrichment (6-mer frequency, TF over GST control).

On to GGCTAA, for which the binding signal in experiment [5] is 1.02 fold enrichment (6-mer frequency, TF over GST control); in experiment [2] it was 1.15 fold enrichment (6-mer frequency, TF over GST control); in experiment [3], 1.03 fold enrichment (6-mer frequency, TF over GST control); in experiment [4], 1.61 fold enrichment (6-mer frequency, TF over GST control).

With CGAATC, the binding signal in experiment [2] is 1.38 fold enrichment (6-mer frequency, TF over GST control); in experiment [3] it was 1 fold enrichment (6-mer frequency, TF over GST control); in experiment [4] it was 1.12 fold enrichment (6-mer frequency, TF over GST control).

For CCCAAA, the binding signal in experiment [1] is 1.15 fold enrichment (6-mer frequency, TF over GST control); in experiment [5], 1.1 fold enrichment (6-mer frequency, TF over GST control); in experiment [2], 1.13 fold enrichment (6-mer frequency, TF over GST control); in experiment [3], 1.04 fold enrichment (6-mer frequency, TF over GST control); in experiment [4], 1.13 fold enrichment (6-mer frequency, TF over GST control); in experiment [6], 1.06 fold enrichment (6-mer frequency, TF over GST control).

Regarding TGACGG, the binding signal in experiment [7] was 1.01 fold enrichment (6-mer frequency, TF over GST control); in experiment [1] it was 1.02 fold enrichment (6-mer frequency, TF over GST control); in experiment [6], 1.06 fold enrichment (6-mer frequency, TF over GST control).

For the sequence TCGTAT, the binding signal is 1.02 fold enrichment (6-mer frequency, TF over GST control) in experiment [1]; 1.01 fold enrichment (6-mer frequency, TF over GST control) in experiment [5]; 1.06 fold enrichment (6-mer frequency, TF over GST control) in experiment [2]; 1.06 fold enrichment (6-mer frequency, TF over GST control) in experiment [3]; 1.09 fold enrichment (6-mer frequency, TF over GST control) in experiment [4]; 1.01 fold enrichment (6-mer frequency, TF over GST control) in experiment [6].

Regarding GCAGCT, the binding signal in experiment [1] was 1 fold enrichment (6-mer frequency, TF over GST control); in experiment [3], 1.14 fold enrichment (6-mer frequency, TF over GST control); in experiment [4], 1 fold enrichment (6-mer frequency, TF over GST control).

For the sequence GGGAAA, the binding signal in experiment [1] was 1.05 fold enrichment (6-mer frequency, TF over GST control); in experiment [2], 1.15 fold enrichment (6-mer frequency, TF over GST control); in experiment [6], 1.42 fold enrichment (6-mer frequency, TF over GST control).

In the case of TGGAAG, the binding signal in experiment [1] was 1.08 fold enrichment (6-mer frequency, TF over GST control); in experiment [2] it was 1.56 fold enrichment (6-mer frequency, TF over GST control); in experiment [6], 1.07 fold enrichment (6-mer frequency, TF over GST control).

For the sequence AGCCAC, the binding signal in experiment [1] was 1.03 fold enrichment (6-mer frequency, TF over GST control); in experiment [5], 1.11 fold enrichment (6-mer frequency, TF over GST control); in experiment [3], 1.03 fold enrichment (6-mer frequency, TF over GST control).

As to CAGCCC, the binding signal in experiment [1] is 1.03 fold enrichment (6-mer frequency, TF over GST control); in experiment [5], 1.11 fold enrichment (6-mer frequency, TF over GST control); in experiment [3], 1.13 fold enrichment (6-mer frequency, TF over GST control); in experiment [6] it was 1.01 fold enrichment (6-mer frequency, TF over GST control).

In the case of TCGAAC, the binding signal is 1.06 fold enrichment (6-mer frequency, TF over GST control) in experiment [5]; 2 fold enrichment (6-mer frequency, TF over GST control) in experiment [2]; 1.07 fold enrichment (6-mer frequency, TF over GST control) in experiment [4]; 1.04 fold enrichment (6-mer frequency, TF over GST control) in experiment [6].

With GTTACC, the binding signal in experiment [1] is 1.12 fold enrichment (6-mer frequency, TF over GST control); in experiment [5], 1.08 fold enrichment (6-mer frequency, TF over GST control); in experiment [3], 1.03 fold enrichment (6-mer frequency, TF over GST control); in experiment [6], 1.11 fold enrichment (6-mer frequency, TF over GST control).
